Test [1] is described as follows: NCI Yeast Anticancer Drug Screen. Data for the rad50 strain (AID 155).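 Note: 0% = growth of vehicle-only cultures of the same strain.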 Conditions: S. cerevisiae rad50 strain growth inhibition; at 50.0 µM; active compounds read high. An outline of the steps:
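Vehicle-treated cultures provide the reference for the growth inhibition reported for compound-exposed, repair-deficient yeast.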

The nature of test [2]: NCI Yeast Anticancer Drug Screen. Data for the mec2-1 strain (AID 157). To be noted: S. cerevisiae mec2-1 strain, at 50.0 µM, active compounds read high. An outline of the steps: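 Strain: mec2-1 (DNA repair/cell cycle alteration). Compound exposure, then growth measured; inhibition expressed relative to vehicle.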
Test [3] is described as follows: NCI Yeast Anticancer Drug Screen. Data for the sgs1 mgt1 strain (AID 161).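 Note: 0% = growth of cultures given vehicle only.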 Conditions: S. cerevisiae sgs1 mgt1 strain, at 50.0 µM, active compounds read high. An outline of the steps: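 Mutant yeast exposed to compound; growth scored against vehicle-only wells.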
A short description of test [4]: NCI Yeast Anticancer Drug Screen. Data for the cln2 rad14 strain (AID 165).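 Note: 0% = growth equal to vehicle treated cultures.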 To be noted: S. cerevisiae cln2 rad14 strain, at 50.0 µM, active compounds read high. An outline of the steps:
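Compounds are applied to the cln2 rad14 yeast strain, and growth is then compared with that of vehicle-treated cultures to give inhibition.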

The nature of test [5]: NCI Yeast Anticancer Drug Screen. Data for the bub3 strain (AID 167). Conditions: S. cerevisiae bub3 mutant strain, at 50.0 µM, active compounds read high. The essentials:
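Mutant yeast screening strain plus compound; vehicle-treated cultures serve as the 0% inhibition reference.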

The nature of test [6]: NCI Yeast Anticancer Drug Screen. Data for the mlh1 rad18 strain (AID 175). Conditions: S. cerevisiae mlh1 rad18 strain growth inhibition; at 50.0 µM; active compounds read high. An outline of the steps:
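Read-out is yeast growth inhibition, calculated against vehicle-only controls. The compound was applied to a strain engineered with DNA damage repair alterations.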

Growth inhibition data for 21 molecules are collected here from PubChem BioAssay (NCI).

This is part of a sample that, as a whole, favours compounds with a hit. Of some 79,000 tested, about 15% had one in any assay. Values without a mark were called inactive. Calls of active or inactive are those of the source. Cut-off read from the data, not from the text of the source: active = growth inhibition above about 70%; inactive = the rest.

On to `Nc1ccc(CCc2ccc(S(=O)(=O)F)cc2)cc1`, for which the growth inhibition was 94.8% (active) in test [1]; 95.9% (active) in test [2]; 98.3% (active) in test [3]; 92.8% (active) in test [4]; 92.7% (active) in test [5]; 92.6% (active) in test [6].

Take `CN(C)CCCN1CCCCC1`: the growth inhibition was 8.7% in test [1]; -0.65% in test [2]; -4.45% in test [3]; 3.8% in test [4]; 7.05% in test [5]; -8% in test [6].

Consider `CC(=O)Nc1cc([As]=O)ccc1O` (stereo unspecified), for which the growth inhibition in test [1] was 29.2%; in test [2], 25.2%; in test [3] it was 31.8%; in test [4] it was 10.6%; in test [5], 50.8%; in test [6] it was 32.6%.

For `O=Cc1ccccc1.[C-]#[O+].[C-]#[O+].[C-]#[O+].[Cr]`, the growth inhibition in test [1] is 7.35%; in test [2] it was -34.2%; in test [3], 1.8%; in test [4], -19.1%; in test [5] it was 11.1%; in test [6], 15.8%.

Regarding `O=[N+]([O-])c1ccc(OCc2ccc(S(=O)(=O)F)cc2Cl)c(Cl)c1`, the growth inhibition in test [1] is 1.45%; in test [2], -2.95%; in test [3], -3.15%; in test [4], 20.6%; in test [5], -3.55%; in test [6] it was -3.6%.

For `CCCOC(=O)CCl`, the growth inhibition was 15.4% in test [1]; 15.2% in test [2]; 30.1% in test [3]; 5.25% in test [4]; 5.15% in test [5]; 20.3% in test [6].

For the molecule `CC(Cl)CN(CC(C)Cl)C(=O)Oc1ccc(CC(N)C(=O)O)cc1` (stereo unspecified), the growth inhibition in test [1] is 31.1%; in test [2] it was 0.7%; in test [3], 25.4%; in test [4] it was -20.6%; in test [5], -0.1%; in test [6], 20.3%.

In the case of `OC1CN=C2c3ccccc3C(O)(c3ccc(Cl)cc3)N2C1` (stereo unspecified), the growth inhibition in test [1] was 23.8%; in test [2], 22.1%; in test [3], 37.2%; in test [4] it was -1.9%; in test [5], 22.7%; in test [6] it was 37.5%.

Regarding `CN(C)CCNC(=O)c1cccc(COC(=O)N(CCCl)CCCl)c1[N+](=O)[O-]`, the growth inhibition is 9.55% in test [1]; -2.4% in test [2]; 15.8% in test [3]; 10.1% in test [4]; -9.45% in test [5]; 9.7% in test [6].

Consider `CNC(=O)C(Cl)Cl`, for which the growth inhibition in test [1] was 12.8%; in test [2] it was 4.85%; in test [3] it was 11.7%; in test [4], 0.95%; in test [5], -8.1%; in test [6], 6.15%.

In the case of `CCOC(=N)N1[C@H](C)[C@@H]1C`, the growth inhibition is 43.1% in test [1]; -42.2% in test [2]; -42.1% in test [3]; -19% in test [4]; -43.1% in test [5]; -6.95% in test [6].

For `CNC1=C(N2CC2)C(=O)C(NC)=C(N2CC2)C1=O`, the growth inhibition in test [1] was 7.7%; in test [2], 28.3%; in test [3], 17.9%; in test [4], 10.8%; in test [5], 13.8%; in test [6], 36.4%.

Turning to `NC(N)=N/N=C1\C(=O)N(c2cccc([N+](=O)[O-])c2)C(=O)C1C(=O)Nc1cccc([N+](=O)[O-])c1` (stereo unspecified), the growth inhibition in test [1] was -17.9%; in test [2], -22.4%; in test [3], -17.1%; in test [4], -29.6%; in test [5], 1.4%; in test [6], -14.5%.

With `CCOC(CCCN1CCC2(CC1)C(=O)N(C)CN2c1ccccc1)(OCC)c1ccc(F)cc1`, the growth inhibition in test [1] was 8.45%; in test [2], 20.8%; in test [3], 16.4%; in test [4], 2.3%; in test [5] it was 30.2%; in test [6] it was 25.2%.

`CCN(CC)CC(O)c1ccc(Br)cc1` (stereo unspecified): the growth inhibition was 0.85% in test [1]; -20.1% in test [2]; -0.25% in test [3]; -3.55% in test [4]; 2.65% in test [5]; 5.7% in test [6].

Turning to `C#C[C@]1(O)CC[C@H]2[C@@H]3CCC4=C/C(=N/OC(=O)c5cccc6c(=O)c7ccccc7[nH]c56)CC[C@@H]4[C@H]3CC[C@@]21C`, the growth inhibition is 1.6% in test [1]; -4.5% in test [2]; 11.3% in test [3]; 9.7% in test [4]; -24.9% in test [5]; -3.55% in test [6].

Consider `CCOP(=S)(Oc1ccccc1[N+](=O)[O-])c1ccccc1` (stereo unspecified), for which the growth inhibition is 6.85% in test [1]; 7.4% in test [2]; 12.6% in test [3]; 25.8% in test [4]; 18.9% in test [5]; 10.2% in test [6].

Take `N.N.N.N.N.NC(=O)[O-].[Co+3].[I-]`: the growth inhibition in test [1] was -14.1%; in test [2], 3.9%; in test [3], -13.1%; in test [4], 25.7%; in test [5], -7.75%; in test [6], -15.7%.

On to `CCOC(=S)S.[Ag]`, for which the growth inhibition is 1.6% in test [1]; -17.4% in test [2]; -2.05% in test [3]; -31.6% in test [4]; -15.2% in test [5]; 14.4% in test [6].

`CCOP(=O)(Cc1ccc(Cl)cc1)OCC`: the growth inhibition in test [1] was 33.8%; in test [2] it was 7.9%; in test [3] it was 17.6%; in test [4], 21.4%; in test [5], 15.2%; in test [6], 8.05%.

With `O=[N+]([O-])c1ccccc1CBr`, the growth inhibition in test [1] is 52.8%; in test [2], 34.5%; in test [3], 57%; in test [4] it was 34.9%; in test [5] it was 33.5%; in test [6], 42%.
